In the library only some 1.6% were active in any assay of this set; here they are far more common.
HUVEC tox TNFa: cytotoxicity in TNFa-stimulated HUVEC, primary screen, cytotoxicity control for VCAM1 expression modulator project, imaging, Hoechst nuclei count | 0.17% of 93,000 active | cell count reduction, % at 2 µM | AID 848, 2007 | HUVEC TNFalpha-stimulated, Hoechst cell count;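 active = cell count reduction exceeding the screen mean by over 5 SD, scaled to untreated wells per plate, cut at about 78% in these data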;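 also: cells counted after 24 h of TNF alpha exposure following the 1 h pretreatment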
VCAM1 TNFa inh: inhibitors of TNFa-induced VCAM1 expression, primary screen, imaging, HUVEC, TNFa stimulus, immunofluorescence; HUVEC TNFa-induced VCAM-1 immunofluorescence, high-content imaging; inhibition, % at 2 µM; 0.48% of 95,000 active;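 active = inhibition above the batch mean plus 3 SD, with images confirmed as a hit by eye, cut at about 37% in these data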;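 also: 0% = TNF-stimulated DMSO wells and 100% = unstimulated control wells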
NFkB transloc pot: enhancers of NFkB p65 translocation in HUVEC – imaging, IL-1B stimulus, high-content imaging, primary screen; HUVEC IL-1B NFkB p65 nuclear translocation imaging; activation, % at 2 µM; 0.3% of 94,000 active;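 active = activation above 40%, about the mean plus 3 SD, also judged a hit on visual image review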;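 also: percent activation is computed from the nuclear over cytoplasmic p65 intensity ratio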
E-sel TNF inh: E-selectin induction blockers in HUVEC – imaging, immunofluorescence, high content, primary screen. AID 1246, 2008. 0.71% of 120,000 active. HUVEC TNFa-induced E-selectin immunofluorescence. inhibition, % at 2 µM;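 active = inhibition above the batch mean plus 3 SD, and confirmed as a hit on visual image review, cut at about 43% in these data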;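 also: 0% = TNF-stimulated DMSO wells and 100% = unstimulated control wells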
HUVEC tox IL1B: cytotoxicity in IL-1B stimulated HUVEC, primary screen, cytotoxicity control for IL-1B NFkB translocation project, imaging, Hoechst nuclear count, IL-1B stimulus. HUVEC cell count loss. cell count reduction, % at 2 µM. 0.41% of 94,000 active. AID 845, 2007;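 active = cell count reduction more than 3 SD above the screen-wide mean, cut at about 70% in these data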;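 also: normalized per plate to untreated control cells as the no-loss baseline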
NFkB transloc inh: inhibitors of IL-1B driven NFkB p65 nuclear import, primary screen, imaging, HUVEC, IL-1B stimulus, high-content imaging; HUVEC IL-1B NFkB p65 nuclear translocation imaging; inhibition, % at 2 µM; 0.43% of 94,000 active;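 active = inhibition above about 30% together with a positive call from visual inspection of the well image, limit read from the data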;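 also: nuclear over cytoplasmic p65 intensity ratio measured by imaging; 0% = IL-1B stimulated DMSO wells and 100% = unstimulated DMSO wells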
* = called active by the depositor; ? = inconclusive; . = not tested or not shown.

SMILES	HUVEC tox TNFa	VCAM1 TNFa inh	NFkB transloc pot	E-sel TNF inh	HUVEC tox IL1B	NFkB transloc inh
COc1ccc(C)cc1-n1nnnc1SCC(=O)Nc1cc(C)on1	.	.	.	-40.4	.	.
CCOC(=O)c1sc2nc(C)nc(SCC(=O)N(C)C3CCS(=O)(=O)C3)c2c1C (centres undefined)	.	.	.	3.5	.	.
COCCCNC(=O)CCCn1c(=O)c2ccccc2n(Cc2cccc([N+](=O)[O-])c2)c1=O	.	.	.	-12.2	.	.
Cc1c(NC(=S)NC(NC(=O)C(C)C)C(Cl)(Cl)Cl)c(=O)n(-c2ccccc2)n1C (centres undefined)	.	.	.	-20.6	.	.
Cc1c(NC(=O)/C=C/c2ccc(S(=O)(=O)N3CCOCC3)cc2)c(=O)n(-c2ccccc2)n1C	.	.	.	10.9	.	.
CN(CC(=O)Nc1ccc(Cl)cc1)c1ccc(S(=O)(=O)N2CCCCC2)cc1[N+](=O)[O-]	.	.	.	62.3*	.	.
Cc1ccc(CCNC(=O)Cn2cccc2)cc1	-7.8	4.8	-97.6	-11.3	87.8*	97.6*
COc1ccc(C)cc1-n1nnnc1SCC(=O)Nc1cccnc1Cl	.	.	.	77.7*	.	.
Cn1c(=O)c2ncn(CC(=O)N=Nc3c(O)[nH]c4ccccc34)c2n(C)c1=O	.	.	.	-10.1	.	.
COc1ccc(C(=O)c2ccc(N(C)C)cc2)c(OC)c1	-28.6	7.6	13.0	.	4.0	-13.0
CCCc1[nH]nc2c1C(c1cccnc1)C(C#N)=C(N)O2 (centres undefined)	82.4*	86.9*	-2.5	.	-30.1	2.5
CCCCCCc1nc2ccccc2c(=O)n1NC(=O)c1c(O)c2cccc3c2n(c1=O)CCC3	-3.6	-12.3	0.9	8.0	-10.6	-0.9
CCOC(=O)C1CCCN(Cc2cc(Br)c(OC)cc2OC)C1 (centres undefined)	-14.4	8.2	-98.5	-2.5	84.5*	98.5*
CC1CCC(NC(=O)CN2C(=O)COc3ccc(S(=O)(=O)N4CCCC4)cc32)CC1 (centres undefined)	.	.	.	-10.0	.	.
COc1cc(S(=O)(=O)n2nc(C)cc2C)c(OC)cc1Cl	-8.9	-8.1	-46.1	-2.6	-20.6	46.1*
O=c1cc(CO)oc(C(Nc2ccccn2)c2cccc(F)c2)c1O (centres undefined)	-8.8	14.2	4.5	-4.5	12.7	-4.5
Nc1nc2ccc(O)cc2s1	-10.0	23.5	-35.1	-5.2	-33.1	35.1*
COc1ccc(C2=Nn3c(nnc3-c3ccncc3)SC2)cc1OC	-14.7	3.4	2.0	-7.8	4.1	-2.0
COc1cccc(-c2cnc(NCc3cc(Cl)ccc3O)n2C)c1	-15.9	20.9	-10.2	60.5*	-34.6	10.2
Cc1nc(-c2ccccc2)sc1C(=O)CSc1ccc(F)cc1	-2.1	-7.4	-36.0	8.2	-20.9	36.0*
O=C(O)C1C2C=CC(C2)C1C(=O)NCCCc1ccccc1 (centres undefined)	.	.	.	68.0*	.	.
CCN(CC)CCN1C(=O)C(O)=C(C(=O)c2ccco2)C1c1ccccn1 (centres undefined)	-12.5	-3.6	30.7	13.7	11.0	-30.7
CCOC(=O)C1C(=O)CC(C)(O)C(C(=O)OCC)C1c1ccc(OC)cc1 (centres undefined)	28.4	18.5	18.1	.	0.8	-18.1
COc1cc(/C=C/C(=O)N2CCN(CC(O)COc3ccccc3)CC2)cc(OC)c1OC (centres undefined)	-23.4	2.5	-5.3	66.4*	-16.7	5.3
Cc1nn(C2CCCO2)c(=O)nc1N (centres undefined)	.	.	.	-14.1	.	.
SMILES	HUVEC tox TNFa	VCAM1 TNFa inh	NFkB transloc pot	E-sel TNF inh	HUVEC tox IL1B	NFkB transloc inh
CCn1ncc(CNC(=O)C2(C)CC2(Cl)Cl)c1C (centres undefined)	.	.	.	11.9	.	.
CCCc1cc(=O)[nH]c(NCc2ccc(Cl)cc2)n1	-6.3	15.3	-0.3	2.7	89.8*	0.3
CC(=O)Cc1nsc(Nc2ccc(Cl)cc2)n1	.	.	.	-5.3	.	.
CCCN(CCC)C1=N/C(=C\c2ccco2)C(=O)N1c1ccccc1	17.5	2.7	7.5	-6.4	2.5	-7.5
Cc1nc2sccn2c(=O)c1Br	.	.	.	-59.0	.	.
O=C(CCn1c(=O)oc2ccccc21)N1CCN(c2ccccc2F)CC1	80.4*	41.0	7.0	.	-4.2	-7.0
CCOc1ccc(-c2nnc3n2N=C(c2ccc(OC)cc2)CS3)cc1	-24.1	8.2	31.0	.	-37.0	-31.0
CCOc1ccc(NC(=O)CN(C)Cc2cc(=O)n3c(-c4ccccc4)csc3n2)cc1OCC	.	.	.	-66.0	.	.
Brc1ccc(C2=CC(c3cccs3)n3ncnc3N2)cc1 (centres undefined)	14.9	3.7	-8.0	99.9*	-6.6	8.0
CN=c1sc2ccccc2n1CC(O)COc1ccccc1 (centres undefined)	69.6	75.0*	3.3	.	-2.5	-3.3
CCOc1cc(N2CCOCC2)c(OCC)cc1NC(=O)CSc1cccc[n+]1[O-]	10.5	-1.3	69.6*	6.5	-12.8	-69.6
Cc1ccc(NC(=O)COc2ccc3oc4c(c3c2)CCCC4)nc1	-9.2	13.8	16.2	-7.3	79.5*	-16.2
COC(=O)c1cn(NC(=O)c2ccc(OC)c(OC)c2)c(=O)c2ccccc12	14.8	-11.1	-39.0	.	-2.0	39.0*
OC(CNCCC1C=Nc2ccccc21)Cn1c2ccc(Cl)cc2c2cc(Cl)ccc21 (centres undefined)	.	.	.	-17.1	.	.
CCNC(=O)CCSc1nnc(-c2ccco2)o1	.	.	.	-7.5	.	.
COc1ccc(/C=N/NC(=O)C(C)n2cnc3ccccc3c2=O)cc1OC (centres undefined)	.	.	.	96.0*	.	.
O=C(CSc1nnc(CNc2cccc(C(F)(F)F)c2)n1Cc1ccco1)NCc1ccco1	-3.8	-6.0	68.8*	-2.2	-38.0	-68.8
COc1ccc(C(=O)N(Cc2ccccc2)Cc2cc3cc4c(cc3[nH]c2=O)OCCO4)cc1	0.3	-6.5	-71.8	-6.9	-23.7	71.8*
O=C(CCC1CCCCC1)Nc1c2c(nn1-c1ccc(F)cc1)CS(=O)C2 (centres undefined)	-5.5	-2.2	-4.9	.	75.9*	4.9
O=C(O)CCS(=O)(=O)c1nc(-c2cccs2)cc(C(F)(F)F)n1	-18.3	-12.3	4.6	6.0	-8.8	-4.6
Cn1c(SCc2ccc(C#N)cc2)nnc1-c1ccccc1	19.5	9.4	9.6	10.6	18.6	-9.6
Cc1ccc(N2CC(C(=O)Nc3ccc(N(C)C)cc3)CC2=O)cc1C (centres undefined)	0.0	-21.8	?	4.7	-15.8	-76.7
COc1ccc(CC(=O)NCCC(C)C)cc1S(=O)(=O)N1CCOCC1	.	.	.	17.3	.	.
Cc1ccc(-c2cc(C(=O)NCc3ccco3)no2)cc1	-19.3	-6.5	13.0	-7.6	-3.2	-13.0
CCOC(=O)C1=C(c2ccccc2)N(C)C(=O)NC1c1ccc(O)c(OC)c1 (centres undefined)	-13.3	14.8	1.4	65.9*	-4.3	-1.4
CCOC(=O)c1c(NC(=O)CSc2ncn[nH]2)sc(C)c1C	.	.	6.2	-13.2	-2.2	-6.2

High-throughput results: PubChem, Columbia University Molecular Screening Center
